# In publication PMC11006913:
# Substitutions are numbered along the chain they refer to.
# Experiments:
# Test in all cases: PBM; 200 nM protein, PBS
# Settings in all cases: dsDNA, one strand shown
# [1] = molecular target: T1, VENTX (Homo sapiens, UniProt O95231 78-163, R121Q)
# T1 sequence: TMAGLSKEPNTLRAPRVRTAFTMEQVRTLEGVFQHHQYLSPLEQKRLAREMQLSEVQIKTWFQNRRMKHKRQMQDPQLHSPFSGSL
# [2] = molecular target: T2, PAX4 (Homo sapiens, UniProt O43316 9-242, R200K)
# T2 sequence: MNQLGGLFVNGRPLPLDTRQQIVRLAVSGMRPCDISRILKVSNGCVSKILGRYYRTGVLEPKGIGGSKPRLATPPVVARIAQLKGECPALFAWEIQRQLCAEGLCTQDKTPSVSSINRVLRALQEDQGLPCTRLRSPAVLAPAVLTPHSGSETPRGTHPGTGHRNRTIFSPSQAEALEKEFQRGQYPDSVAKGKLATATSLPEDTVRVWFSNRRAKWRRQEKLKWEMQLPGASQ
# [3] = molecular target: T3, VENTX (Homo sapiens, UniProt O95231 78-163, Y115F)
# T3 sequence: T1 sequence with Y38F, Q44R
# [4] = molecular target: T4, PAX4 (Homo sapiens, UniProt O43316 9-242)
# T4 sequence: T2 sequence with K192R
# [5] = molecular target: T5, PAX4 (Homo sapiens, UniProt O43316 9-242, R200Q)
# T5 sequence: T2 sequence with K192Q
# [6] = molecular target: T6, PAX4 (Homo sapiens, UniProt O43316 9-242, F177V)
# T6 sequence: T2 sequence with F169V, K192R
# [7] = molecular target: T7, PAX4 (Homo sapiens, UniProt O43316 9-242, F177Y)
# T7 sequence: T2 sequence with F169Y, K192R
# [8] = molecular target: T8, PAX4 (Homo sapiens, UniProt O43316 9-242, R227W)
# T8 sequence: T2 sequence with K192R, R219W
# [9] = molecular target: CRX (Homo sapiens, UniProt O43186 26-111, R41L)
# [10] = molecular target: T9, VENTX (Homo sapiens, UniProt O95231 78-163)
# T9 sequence: T1 sequence with Q44R
# [11] = molecular target: VAX1 (Homo sapiens, UniProt Q5SQQ9 86-172)
# [12] = molecular target: VAX1 (Homo sapiens, UniProt Q5SQQ9 86-172, T142I)
# [13] = molecular target: VAX1 (Homo sapiens, UniProt Q5SQQ9 86-172, K157R)
# [14] = molecular target: HOXB9 (Homo sapiens, UniProt P17482 171-250, T197M)
# [15] = molecular target: HOXC9 (Homo sapiens, UniProt P31274 178-260, K195R)
# [16] = molecular target: HOXC10 (Homo sapiens, UniProt Q9NYD6 254-340)
# [17] = molecular target: ALX4 (Homo sapiens, UniProt Q9H161 200-286, Q225E)
# [18] = molecular target: HOXB9 (Homo sapiens, UniProt P17482 171-250)
# [19] = molecular target: HOXC9 (Homo sapiens, UniProt P31274 178-260)
# [20] = molecular target: HOXD13 (Homo sapiens, UniProt P35453 263-343, T313R)
# [21] = molecular target: HOXC9 (Homo sapiens, UniProt P31274 178-260, R193K)
# [22] = molecular target: HOXD13 (Homo sapiens, UniProt P35453 263-343)
# [23] = molecular target: HOXC10 (Homo sapiens, UniProt Q9NYD6 254-340, K271E)
# [24] = molecular target: HOXD13 (Homo sapiens, UniProt P35453 263-343, T313A)
# [25] = molecular target: HOXB9 (Homo sapiens, UniProt P17482 171-250, R186Q)
# [26] = molecular target: HOXC9 (Homo sapiens, UniProt P31274 178-260, R222W)
# Chain of HOXC9 (Homo sapiens, UniProt P31274 178-260, R222W) (P31274 178-260 R222W): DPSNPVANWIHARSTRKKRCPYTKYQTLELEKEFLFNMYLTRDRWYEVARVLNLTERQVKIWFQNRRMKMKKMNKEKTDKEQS
# Chain of CRX (O43186 26-111 R41L): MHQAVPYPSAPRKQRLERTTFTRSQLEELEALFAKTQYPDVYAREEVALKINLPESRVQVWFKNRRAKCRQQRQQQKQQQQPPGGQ
# Chain of HOXB9 (Homo sapiens, UniProt P17482 171-250, T197M) (P17482 171-250 T197M): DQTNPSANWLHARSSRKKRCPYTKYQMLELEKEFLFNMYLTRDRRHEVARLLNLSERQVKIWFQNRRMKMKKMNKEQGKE
# Chain of HOXD13 (Homo sapiens, UniProt P35453 263-343, T313A) (P35453 263-343 T313A): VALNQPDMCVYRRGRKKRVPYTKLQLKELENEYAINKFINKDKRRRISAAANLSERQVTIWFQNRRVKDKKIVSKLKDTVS
# Chain of VAX1 (Homo sapiens, UniProt Q5SQQ9 86-172) (Q5SQQ9 86-172): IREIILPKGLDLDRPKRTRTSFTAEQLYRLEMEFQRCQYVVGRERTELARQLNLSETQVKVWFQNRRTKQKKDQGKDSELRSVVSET
# Chain of HOXC9 (Homo sapiens, UniProt P31274 178-260) (P31274 178-260): as the sequence (P31274 178-260 R222W) above, with W45R counted along it
# Chain of HOXC9 (Homo sapiens, UniProt P31274 178-260, K195R) (P31274 178-260 K195R): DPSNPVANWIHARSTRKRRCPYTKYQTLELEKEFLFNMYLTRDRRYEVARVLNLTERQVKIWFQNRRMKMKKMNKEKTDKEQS
# Chain of HOXC10 (Homo sapiens, UniProt Q9NYD6 254-340) (Q9NYD6 254-340): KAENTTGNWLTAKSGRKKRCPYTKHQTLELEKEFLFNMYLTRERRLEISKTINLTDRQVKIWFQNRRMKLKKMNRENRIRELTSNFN
# Chain of VAX1 (Homo sapiens, UniProt Q5SQQ9 86-172, T142I) (Q5SQQ9 86-172 T142I): as the sequence (Q5SQQ9 86-172) above, with T57I counted along it
# Chain of HOXC10 (Homo sapiens, UniProt Q9NYD6 254-340, K271E) (Q9NYD6 254-340 K271E): as the sequence (Q9NYD6 254-340) above, with K18E counted along it
# Chain of HOXB9 (Homo sapiens, UniProt P17482 171-250, R186Q) (P17482 171-250 R186Q): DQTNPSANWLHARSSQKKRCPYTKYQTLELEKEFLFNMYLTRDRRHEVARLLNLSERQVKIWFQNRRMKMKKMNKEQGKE
# Chain of ALX4 (Q9H161 200-286 Q225E): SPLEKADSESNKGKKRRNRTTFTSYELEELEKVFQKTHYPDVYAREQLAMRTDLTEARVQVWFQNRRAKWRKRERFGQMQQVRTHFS
# Chain of HOXB9 (Homo sapiens, UniProt P17482 171-250) (P17482 171-250): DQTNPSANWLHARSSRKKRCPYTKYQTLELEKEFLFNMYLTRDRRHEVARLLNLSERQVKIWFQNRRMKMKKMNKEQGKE
# Chain of HOXC9 (Homo sapiens, UniProt P31274 178-260, R193K) (P31274 178-260 R193K): as the sequence (P31274 178-260 R222W) above, with R16K, W45R counted along it
# Chain of VAX1 (Homo sapiens, UniProt Q5SQQ9 86-172, K157R) (Q5SQQ9 86-172 K157R): as the sequence (Q5SQQ9 86-172) above, with K72R counted along it
# Chain of HOXD13 (Homo sapiens, UniProt P35453 263-343, T313R) (P35453 263-343 T313R): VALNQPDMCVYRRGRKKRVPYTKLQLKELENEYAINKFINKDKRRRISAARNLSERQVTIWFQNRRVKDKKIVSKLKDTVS
# Chain of HOXD13 (Homo sapiens, UniProt P35453 263-343) (P35453 263-343): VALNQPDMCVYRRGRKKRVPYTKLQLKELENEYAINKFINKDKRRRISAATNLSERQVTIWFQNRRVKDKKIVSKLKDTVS
sequence,measurement,setting,value
CGCATTAA,binding signal,[1],"10.5 upbm affinity estimate (log intensity, higher = more binding, comparable within an allelic series)"
same,binding signal,[2],"11.7 upbm affinity estimate (log intensity, higher = more binding, comparable within an allelic series)"
same,binding signal,[3],"10.6 upbm affinity estimate (log intensity, higher = more binding, comparable within an allelic series)"
same,binding signal,[4],"12.1 upbm affinity estimate (log intensity, higher = more binding, comparable within an allelic series)"
same,binding signal,[5],"11.6 upbm affinity estimate (log intensity, higher = more binding, comparable within an allelic series)"
same,binding signal,[6],"10.4 upbm affinity estimate (log intensity, higher = more binding, comparable within an allelic series)"
same,binding signal,[7],"11 upbm affinity estimate (log intensity, higher = more binding, comparable within an allelic series)"
same,binding signal,[8],"10.9 upbm affinity estimate (log intensity, higher = more binding, comparable within an allelic series)"
same,binding signal,[9],"10.9 upbm affinity estimate (log intensity, higher = more binding, comparable within an allelic series)"
CCAGCTGC,binding signal,[1],"8.15 upbm affinity estimate (log intensity, higher = more binding, comparable within an allelic series)"
same,binding signal,[10],"8.27 upbm affinity estimate (log intensity, higher = more binding, comparable within an allelic series)"
same,binding signal,[3],"8.21 upbm affinity estimate (log intensity, higher = more binding, comparable within an allelic series)"
same,binding signal,[11],"7.42 upbm affinity estimate (log intensity, higher = more binding, comparable within an allelic series)"
same,binding signal,[12],"7.3 upbm affinity estimate (log intensity, higher = more binding, comparable within an allelic series)"
same,binding signal,[13],"7.2 upbm affinity estimate (log intensity, higher = more binding, comparable within an allelic series)"
CCGATTAG,binding signal,[1],"11.6 upbm affinity estimate (log intensity, higher = more binding, comparable within an allelic series)"
same,binding signal,[10],"12.9 upbm affinity estimate (log intensity, higher = more binding, comparable within an allelic series)"
same,binding signal,[3],"11.6 upbm affinity estimate (log intensity, higher = more binding, comparable within an allelic series)"
same,binding signal,[9],"11.4 upbm affinity estimate (log intensity, higher = more binding, comparable within an allelic series)"
ATTTATTG,binding signal,[14],"9.87 upbm affinity estimate (log intensity, higher = more binding, comparable within an allelic series)"
same,binding signal,[15],"12.5 upbm affinity estimate (log intensity, higher = more binding, comparable within an allelic series)"
same,binding signal,[16],"12.4 upbm affinity estimate (log intensity, higher = more binding, comparable within an allelic series)"
same,binding signal,[17],"11.2 upbm affinity estimate (log intensity, higher = more binding, comparable within an allelic series)"
same,binding signal,[18],"11.9 upbm affinity estimate (log intensity, higher = more binding, comparable within an allelic series)"
same,binding signal,[19],"12.7 upbm affinity estimate (log intensity, higher = more binding, comparable within an allelic series)"
same,binding signal,[20],"10.9 upbm affinity estimate (log intensity, higher = more binding, comparable within an allelic series)"
same,binding signal,[21],"12.6 upbm affinity estimate (log intensity, higher = more binding, comparable within an allelic series)"
same,binding signal,[22],"12.2 upbm affinity estimate (log intensity, higher = more binding, comparable within an allelic series)"
same,binding signal,[23],"11.7 upbm affinity estimate (log intensity, higher = more binding, comparable within an allelic series)"
same,binding signal,[24],"12 upbm affinity estimate (log intensity, higher = more binding, comparable within an allelic series)"
same,binding signal,[25],"11.6 upbm affinity estimate (log intensity, higher = more binding, comparable within an allelic series)"
same,binding signal,[26],"11.2 upbm affinity estimate (log intensity, higher = more binding, comparable within an allelic series)"
